# Assay outcomes from PubChem.
# E-sel TNF inh: blocks E-selectin expression induced by TNF alpha. HUVEC TNFa-induced E-selectin immunofluorescence, high content. inhibition, % at 2 µM. 120,000 compounds, 0.71% hits. AID 1246;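 active = inhibition above the batch mean plus 3 SD, and confirmed as a hit on visual image review, cut at about 43% in these data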;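 note: 0% = TNF-stimulated DMSO wells and 100% = unstimulated control wells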
# Calb biofilm kill: kills Candida albicans biofilms; C. albicans biofilm + clotrimazole, Alamar Blue; inhibition, % at 6 µM; 85,000 compounds, 0.14% hits; AID 834;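 active = inhibition above 20%; inactive = inhibition below 20%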;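 note: preformed 24 hr biofilms exposed to compound for 48 hr; 0% = biofilm without compound and 100% = blank killed by clotrimazole plus chlorhexidine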
# ERb coact inh: ER-beta (human) coactivator binding inhibition; Q92731; TR-FRET ER-beta LBD / SRC1-Cy5 peptide binding; receptor agonist-loaded with 1 µM estradiol; inhibition, % at 25.6 µM; 86,000 compounds, 1.3% hits;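 active = compounds whose percent inhibition of the receptor-coactivator binding signal exceeds about 50% in the single-dose screen, limit read from the data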;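 note: 0% = receptor plus peptide wells without compound and 100% = peptide-only wells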
# cytoskel mod: cytoskeleton assembly modification; HUVEC TNFa F-actin phalloidin imaging, high content; inhibition, % at 2 µM; 91,000 compounds, 0.18% hits;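 active = inhibition above the batch mean plus 3 SD and confirmed as a hit by visual image inspection, cut at about 30% in these data, passing the limit was not always enough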
# ERa coact pot: enhances coactivator binding to human estrogen receptor alpha | P03372 | coactivator binding (% of control), % at 25.6 µM | TR-FRET ERalpha-LBD/SRC-Cy5 coactivator binding, 2 h; 100 = basal binding, no effect | 86,000 compounds, 1.3% hits | AID 639; in the data active = activity above about 200%;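 note: binding measured in presence of low estradiol as agonist stimulus; 0% = peptide alone without receptor and 100% = receptor with peptide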
# Target sequence (P03372 whole entry, looked up, the tested form may be a part): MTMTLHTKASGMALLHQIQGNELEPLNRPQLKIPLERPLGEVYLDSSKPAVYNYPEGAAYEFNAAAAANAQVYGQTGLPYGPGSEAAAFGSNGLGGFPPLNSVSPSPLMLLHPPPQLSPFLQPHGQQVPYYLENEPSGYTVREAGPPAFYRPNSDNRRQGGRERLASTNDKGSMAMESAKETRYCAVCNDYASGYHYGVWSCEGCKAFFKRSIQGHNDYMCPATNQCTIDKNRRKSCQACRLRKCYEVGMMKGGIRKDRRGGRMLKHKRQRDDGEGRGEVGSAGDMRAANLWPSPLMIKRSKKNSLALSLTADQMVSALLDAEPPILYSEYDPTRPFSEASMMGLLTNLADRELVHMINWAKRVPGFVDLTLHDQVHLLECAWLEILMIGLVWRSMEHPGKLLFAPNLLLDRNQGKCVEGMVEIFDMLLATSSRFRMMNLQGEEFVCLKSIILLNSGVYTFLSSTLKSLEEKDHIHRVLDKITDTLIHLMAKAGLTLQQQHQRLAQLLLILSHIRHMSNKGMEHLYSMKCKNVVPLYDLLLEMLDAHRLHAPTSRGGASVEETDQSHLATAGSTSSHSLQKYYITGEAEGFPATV
# ERa SRC1 inh: ER-alpha (human) coactivator binding inhibition; P03372; 86,000 compounds, 1.7% hits; TR-FRET ER-alpha LBD / SRC-1 peptide, estradiol-bound; inhibition, % at 25.6 µM; in the data active = inhibition above about 50%;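 note: 0% = receptor plus peptide control and 100% = peptide only without receptor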
# * hit, by the source's call; . = no result given; + = active, no number; [ ] = dose if it differs, or a comment. A selection: hits, their analogues and other compounds. The true share with any hit is near 2.9%.
SMILES,E-sel TNF inh,Calb biofilm kill,ERb coact inh,cytoskel mod,ERa coact pot,ERa SRC1 inh
CCOc1ncccc1C(=O)OCC(=O)c1ccc(C)c(C)c1,-38,.,.,.,.,.
Cc1nn2c(-c3cccc(NC(=O)CSc4nc5ccccc5o4)c3)nnc2c2ccccc12,31,2,55*,6,200,69*[fluorescence artefact?]
COc1cc(-n2c(=O)c3ccccc3n(CC(=O)c3ccc(F)cc3)c2=O)cc(OC)c1OC,11,.,.,.,.,.
CC(=O)NCCOC(=O)Nc1ccncc1,32,7,2,-5,78,55*
O=C(Nc1cccc2cccc(NC(=O)c3ccco3)c12)c1ccco1,-19,3,52*,28,62,22
O=C1CC(C(=O)Nc2ccc(C(=O)N3CCOCC3)cc2)C2(CCCCC2)O1 (stereo not given),26,3,-1,-5,116,56*[fluorescence artefact?]
Cc1nc(SCC(=O)Nc2ccc3c(c2)OCCO3)c2oc3ccccc3c2n1,9,4,40,19,732*[fluorescence artefact?],79*[fluorescence artefact?]
Cc1ccc(S(=O)(=O)NCC(=O)N(CC(=O)NCC2CCCO2)Cc2ccccc2)cc1 (stereo not given),6,20*,-2,-16,114,-1
Cc1ccccc1OCC(=O)N(Cc1nc(-c2ccccc2)no1)C(C)C,-17,3,-6,-5,323*[fluorescence artefact?],-2
COc1ccc(-c2ccc(-c3noc(-c4ccccc4OC)n3)c(OC)n2)cc1,6,-8,4,.,231*,33
COc1ccccc1/C=N/N(C(C)=O)c1nc(-c2ccc(F)cc2)cs1,-77,.,.,20,.,.
COc1ccccc1-c1nc(-c2ccncc2)no1,.,3,-3,16,118,7
O=C(Nc1nc2ccccc2s1)c1cc2c(s1)-c1ccccc1OC2,13,11,46,7,177,71*
CCOc1cc(C(=O)OCC(=O)c2c[nH]c3ccccc23)ccc1OCC(=O)N1CCOCC1,-41,6,-17,19,113,-11
O=C(NCc1cccnc1)Nc1cccc(NC(=O)NCc2cccnc2)c1,-27,9,-2,.,97,-7
CC(=O)Nc1sc(NC(=O)c2ccccc2)nc1-c1cccs1,-24,6,4,.,136,-12
O=C(NCC(=O)N(Cc1cccs1)C(C(=O)NC1CCCC1)c1ccncc1)c1ccco1 (stereo not given),0,3,9,6,75,99*[fluorescence artefact?]
O=C(c1ccccc1)c1ccc2nc(-c3ccco3)c(-c3ccco3)nc2c1,-45,.,.,.,.,.
Cc1cccc(OCc2nnc(SCC(=O)Nc3ccc(C)c(C)c3)o2)c1,.,6,3,8,230*,-19
COc1ccc(NC2C=CS(=O)(=O)C2)c(OC)c1 (stereo not given),-10,24*,-5,.,105,-11
COc1cc(C(=O)OCCNC(=O)c2ccncc2)cc(OC)c1OC,62*,.,.,.,.,.
Cc1cc(C)c2cc3c(ccn3C3OC[C@H](O)[C@H](O)[C@H]3O)cc2n1 (stereo not given in full),-30,1,52*[fluorescence artefact?],-21,83,18
C/C(CCc1ccccc1)=N/NC(=O)C(=O)NC(C)c1ccccc1 (stereo not given),7,.,.,.,.,.
COc1ccc(Cn2c(-c3ccc(Br)cc3)c[n+]3ccccc23)cc1,-2,.,.,.,.,.
COc1ccc(-c2noc(CSc3nc(-c4ccccc4)cc(=O)[nH]3)n2)cc1,-47,1,15,5,242*[fluorescence artefact?],-2
SMILES,E-sel TNF inh,Calb biofilm kill,ERb coact inh,cytoskel mod,ERa coact pot,ERa SRC1 inh
COc1ccc(N=C2SC(C(=O)O)CC(=O)N2C)cc1 (stereo not given),-1,3,-2,-19,139,-8
O=C1CC(c2ccccc2)n2nc(NC(=O)C3CCCO3)nc2N1 (stereo not given),45*,7,-5,.,122,-6
CCOC(=O)C1=C(O)/C(=C/c2ccc(C)o2)SC1=NC(=O)c1ccccc1C,24,3,39,-14,59,64*[fluorescence artefact?]
Cc1cccc2cc(C#N)c(SCC(=O)N3CCC(C)CC3)nc12,7,6,24,47,217*[fluorescence artefact?],14
CCOC1=C/C(=C/c2c(N)n3nc(S(=O)(=O)CC)sc3nc2=O)C=CC1=O,-59,.,.,.,.,.
CNCc1ccccc1Sc1ccc(OC)c(OC)c1,-42,.,.,11,.,.
O=C(CSc1nc2ccccc2o1)NC(=O)NCc1ccco1,10,9,32,13,96,30
